Laboratory results taken from PubChem BioAssay (NCATS).
Records with an inconclusive call do not appear. Calls of active or inactive are those of the source. The call rests on the fitted dose curve; tested in HEK293 reporter line.

Key:
[1] = qHTS for Inhibitors of the Functional Ribonucleoprotein Complex (vRNP) of Lassa (LASV) Arenavirus: LASV Primary Screen - GLuc reporter signal (AID 1347082); further: nearly all actives have a fitted effect of over 60% in size
[2] = qHTS for Inhibitors of the Functional Ribonucleoprotein Complex (vRNP) of Lassa (LASV) Arenavirus: Viability assay - alamar blue signal for LASV Primary Screen (AID 1347083); further: nearly all actives have a fitted effect of over 80% in size
[3] = qHTS for Inhibitors of the Functional Ribonucleoprotein Complex (vRNP) of Lymphocytic Choriomeningitis Arenaviruses (LCMV): Viability assay - alamar blue signal for LCMV Primary Screen (AID 1347085); further: nearly all actives have a fitted effect of over 80% in size

Measured: Potency
Further: series mostly up to about 57 µM.

CCCCNc1cc(C(=O)O)cc(S(N)(=O)=O)c1Oc1ccccc1
inactive: all assays above

CCOC(=O)C(C#N)=C(c1ccccc1)c1ccccc1
inactive: all assays above

C[C@H](CCC(=O)O)[C@H]1CC[C@H]2[C@@H]3C(=O)C[C@@H]4CC(=O)CC[C@]4(C)[C@H]3CC(=O)[C@]12C
inactive: all assays above

CCOC(=O)c1c(N)sc2c1CCN(Cc1ccccc1)C2
inactive: all assays above

CCN(CC)CCOC(=O)C1(c2ccccc2)CCCC1
inactive: all assays above

COc1cc(C(=O)OCCCN2CCCN(CCCOC(=O)c3cc(OC)c(OC)c(OC)c3)CC2)cc(OC)c1OC
inactive: all assays above

CC(C)NCC(O)c1ccc2ccccc2c1 (stereo not given)
inactive: all assays above

CC(C)NCCCC1(C(N)=O)c2ccccc2-c2ccccc21
inactive: all assays above

CC(C)=CCOc1ccc(/C=C/C(=O)c2ccc(OCC=C(C)C)cc2OCC(=O)O)cc1
inactive: all assays above

CN(C)[C@@H](CCOc1cccc2ccccc12)c1ccccc1
inactive: all assays above

CCOC(=O)OC(C)OC(=O)[C@@H]1N2C(=O)[C@@H](NC(=O)[C@H](N)c3ccccc3)[C@H]2SC1(C)C (stereo not given in full)
inactive: all assays above

Cc1ccc2c(Cl)cc(Cl)c(O)c2n1
inactive: all assays above

CN1[C@@H]2CC[C@H]1CC(NC(=O)n1c(=O)[nH]c3ccccc31)C2 (stereo not given in full)
inactive: all assays above

CCCCC1C(=O)N(c2ccccc2)N(c2ccccc2)C1=O
inactive: all assays above

COc1ccccc1OC(=O)Oc1ccccc1OC
inactive: all assays above

CC1(C)S[C@@H]2[C@H](N=CN3CCCCCC3)C(=O)N2[C@H]1C(=O)O
inactive: all assays above

O=C(Nc1ccc(S(=O)(=O)N2CCOCC2)cc1)c1cc(Cl)ccc1NS(=O)(=O)c1ccc(Cl)s1
inactive: all assays above

O=C(O)CCC(=O)c1ccc(-c2ccccc2)cc1
inactive: all assays above

O=C1c2ccccc2C(=O)C1c1ccccc1
inactive: all assays above

CCOc1ccccc1O[C@H](c1ccccc1)[C@H]1CNCCO1
inactive: all assays above

CN(Cc1cc(Br)cc(Br)c1N)C1CCCCC1
inactive: all assays above

COCCc1ccc(OCC2CO2)cc1 (stereo not given)
inactive: all assays above

Cc1ccc(=O)n(-c2ccccc2)c1
inactive: all assays above

CC(C)(C)CC(=O)OCC(=O)[C@@]1(O)CC[C@H]2[C@@H]3CCC4=CC(=O)C=C[C@]4(C)[C@H]3[C@@H](O)C[C@@]21C
inactive: all assays above

Cc1c(F)cc2c(=O)c(C(=O)O)cn3c2c1CCC3C (stereo not given)
inactive: all assays above

Nc1ccc2c(c1)CN1C(=O)c3ccccc3C1=N2
inactive: all assays above

O=C(O)CN(CCOCCOCCN(CC(=O)O)CC(=O)O)CC(=O)O
inactive: all assays above

C[C@H]1COc2c(C3(N)CC3)c(F)cc3c(=O)c(C(=O)O)cn1c23
inactive: all assays above

CCCCCCCCOc1ccccc1C(=O)Nc1ccc(C(=O)OCC[N+](C)(CC)CC)cc1
inactive: all assays above

O=C(Nc1ccc(C(=O)O)c(O)c1)c1ccccc1
inactive: all assays above

O=C1NC(=O)[C@@]2(CCOc3ccc(F)cc32)N1
inactive: all assays above

O=C1OC(OC(=O)c2cccnc2Nc2cccc(C(F)(F)F)c2)c2ccccc21 (stereo not given)
inactive: all assays above

CC(CC1c2ccccc2CCc2ccccc21)CN(C)C (stereo not given)
inactive: all assays above

Cc1cccc(CN2CCN(C(c3ccccc3)c3ccc(Cl)cc3)CC2)c1 (stereo not given)
inactive: all assays above

CCN(CC)CCOc1ccccc1C(=O)CCc1ccccc1
inactive: all assays above

O=[N+]([O-])c1nccn1CO[C@@H](CO)[C@H](O)CO
inactive: all assays above

CCc1cc(Cl)c(OC)c(C(=O)NC[C@@H]2CCCN2CC)c1O
inactive: all assays above

CN(C)C(=O)CNC(=O)Cc1ccccc1
inactive: all assays above

CN(C)CCCOC1(Cc2ccccc2)CCCCCC1
inactive: all assays above

Nc1cc(C(F)(F)F)ccc1S
inactive: all assays above
